Assay results from the supplement of paper PMC9694430.

What was measured:
Assay in all cases: thermal shift delta Tm vs DMSO control; higher = stronger stabilization (binding)
Settings in all cases: 12.5 µM; protein concentration 2 µM
LOC_OS02G45750-cb003 = test system: LOC_OS02G45750-cb003
In short: (§1)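 Rice kinase domain constructs, made in E. coli and purified, were placed in 96-well plates at 2 μM in 19.5 μl of 100 mM potassium phosphate pH 7.5, 150 mM NaCl, 10% glycerol and 5 × SYPRO Orange, with compound in DMSO. A temperature ramp from 25°C to 95°C at 0.05°C/s was used for differential scanning fluorimetry. The melting temperature shift is a triplicate mean compared with DMSO-only protein, derived from Boltzmann fits.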

LOC_OS02G54510-cb004 = test system: LOC_OS02G54510-cb004
In short: as §1

LOC_OS03G04050-cb001 = test system: LOC_OS03G04050-cb001
In short: as §1

LOC_OS03G12390-cb001 = test system: LOC_OS03G12390-cb001
In short: as §1

LOC_OS03G27990-cb004 = test system: LOC_OS03G27990-cb004
In short: as §1

LOC_OS03G50450-cb001 = test system: LOC_OS03G50450-cb001
In short: as §1

LOC_OS03G50810-cb003 = test system: LOC_OS03G50810-cb003
In short: as §1

LOC_OS04G35114-cb001 = test system: LOC_OS04G35114-cb001
In short: as §1

LOC_OS04G38480-cb003 = test system: T1, LOC_OS04G38480-cb003
T1 sequence (whole entry): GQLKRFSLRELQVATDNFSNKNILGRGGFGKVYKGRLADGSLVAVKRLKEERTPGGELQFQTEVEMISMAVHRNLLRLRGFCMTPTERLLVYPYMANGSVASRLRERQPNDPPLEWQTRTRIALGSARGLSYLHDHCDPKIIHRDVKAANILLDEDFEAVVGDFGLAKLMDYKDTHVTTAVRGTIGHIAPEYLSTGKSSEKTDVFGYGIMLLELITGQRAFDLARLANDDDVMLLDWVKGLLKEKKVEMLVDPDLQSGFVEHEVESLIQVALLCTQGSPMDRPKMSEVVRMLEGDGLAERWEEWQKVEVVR
In short: as §1

LOC_OS04G41100-cb001 = test system: T2, LOC_OS04G41100-cb001
T2 sequence (whole entry): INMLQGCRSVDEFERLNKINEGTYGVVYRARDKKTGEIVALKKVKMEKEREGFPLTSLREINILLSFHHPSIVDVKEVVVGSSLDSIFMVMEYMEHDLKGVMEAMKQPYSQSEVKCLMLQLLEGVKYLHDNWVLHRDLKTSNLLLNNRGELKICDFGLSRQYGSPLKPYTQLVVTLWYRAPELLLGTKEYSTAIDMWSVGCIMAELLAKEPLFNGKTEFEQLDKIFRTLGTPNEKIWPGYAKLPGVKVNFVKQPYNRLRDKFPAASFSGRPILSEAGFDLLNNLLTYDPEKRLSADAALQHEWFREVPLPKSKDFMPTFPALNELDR
In short: as §1

LOC_OS04G57630-cb004 = test system: LOC_OS04G57630-cb004
In short: as §1

LOC_OS05G07850-cb002 = test system: LOC_OS05G07850-cb002
In short: as §1

LOC_OS05G28520-cb001 = test system: LOC_OS05G28520-cb001
In short: as §1

LOC_OS05G30820-cb001 = test system: LOC_OS05G30820-cb001
In short: as §1

LOC_OS05G43570-cb004 = test system: LOC_OS05G43570-cb004
In short: as §1

LOC_OS06G16330-cb003 = test system: LOC_OS06G16330-cb003
LOC_OS06G16330-cb003, sequence (as listed by the source): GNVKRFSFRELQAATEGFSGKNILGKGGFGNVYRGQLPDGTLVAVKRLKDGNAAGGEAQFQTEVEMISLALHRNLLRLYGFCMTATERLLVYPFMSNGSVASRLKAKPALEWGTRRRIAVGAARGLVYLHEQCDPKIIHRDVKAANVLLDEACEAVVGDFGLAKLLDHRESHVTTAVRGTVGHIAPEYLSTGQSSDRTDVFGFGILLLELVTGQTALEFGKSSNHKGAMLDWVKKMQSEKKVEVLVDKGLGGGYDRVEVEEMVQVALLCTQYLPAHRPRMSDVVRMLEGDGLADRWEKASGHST
In short: as §1

LOC_OS06G22820-cb001 = test system: T3, LOC_OS06G22820-cb001
T3 sequence (whole entry): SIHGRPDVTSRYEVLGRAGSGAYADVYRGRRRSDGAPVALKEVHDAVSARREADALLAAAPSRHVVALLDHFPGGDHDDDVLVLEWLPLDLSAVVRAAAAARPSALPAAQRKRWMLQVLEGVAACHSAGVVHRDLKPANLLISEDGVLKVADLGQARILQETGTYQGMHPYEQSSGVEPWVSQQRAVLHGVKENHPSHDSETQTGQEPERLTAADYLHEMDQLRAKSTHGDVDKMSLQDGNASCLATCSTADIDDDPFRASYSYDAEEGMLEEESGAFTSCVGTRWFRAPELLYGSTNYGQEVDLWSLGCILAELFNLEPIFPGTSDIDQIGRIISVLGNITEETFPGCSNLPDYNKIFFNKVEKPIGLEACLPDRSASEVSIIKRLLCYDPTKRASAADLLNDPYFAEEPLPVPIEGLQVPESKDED
In short: as §1

LOC_OS07G06570-cb004 = test system: LOC_OS07G06570-cb004
In short: as §1

LOC_OS07G07230-cb001 = test system: LOC_OS07G07230-cb001
In short: as §1

LOC_OS05G16824-cb004 = test system: LOC_OS05G16824-cb004
In short: as §1
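Also: purified Escherichia coli-expressed rice kinase domain construct.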

SMILES | thermal shift delta Tm (LOC_OS02G45750-cb003) [°C] | thermal shift delta Tm (LOC_OS02G54510-cb004) [°C] | thermal shift delta Tm (LOC_OS03G04050-cb001) [°C] | thermal shift delta Tm (LOC_OS03G12390-cb001) [°C] | thermal shift delta Tm (LOC_OS03G27990-cb004) [°C] | thermal shift delta Tm (LOC_OS03G50450-cb001) [°C] | thermal shift delta Tm (LOC_OS03G50810-cb003) [°C] | thermal shift delta Tm (LOC_OS04G35114-cb001) [°C] | thermal shift delta Tm (LOC_OS04G38480-cb003) [°C] | thermal shift delta Tm (LOC_OS04G41100-cb001) [°C] | thermal shift delta Tm (LOC_OS04G57630-cb004) [°C] | thermal shift delta Tm (LOC_OS05G07850-cb002) [°C] | thermal shift delta Tm (LOC_OS05G28520-cb001) [°C] | thermal shift delta Tm (LOC_OS05G30820-cb001) [°C] | thermal shift delta Tm (LOC_OS05G43570-cb004) [°C] | thermal shift delta Tm (LOC_OS06G16330-cb003) [°C] | thermal shift delta Tm (LOC_OS06G22820-cb001) [°C] | thermal shift delta Tm (LOC_OS07G06570-cb004) [°C] | thermal shift delta Tm (LOC_OS07G07230-cb001) [°C] | thermal shift delta Tm (LOC_OS05G16824-cb004) [°C]
CCC[C@H](NC(=O)/C(C#N)=C/c1cccc(Br)n1)c1ccccc1 [Degrasyn (WP1130)] | -2.36 | -1.29 | 0.2 | -5.26 | -3.68 | -0.35 | -2.71 | -2.87 | 1.05 | -0.61 | -2.22 | -0.67 | -0.84 | 0.52 | -0.8 | -2.97 | 0.49 | -0.53 | 0.24 | –
Cc1[nH]c(/C=C2\C(=O)Nc3ccccc32)c(C)c1CCC(=O)O [Orantinib (TSU-68, SU6668)] | 0 | 2.74 | 0.04 | 9.53 | 0.65 | 5.03 | 0 | 8.78 | 4.57 | 0.53 | 0.84 | 9.92 | 0.62 | 1.03 | 0.68 | – | 0.6 | 1.28 | 0.28 | 0
CCN(CC)CCNC(=O)c1c(C)[nH]c(/C=C2\C(=O)Nc3ccc(-c4csc(-c5ccccc5)n4)cc32)c1C [Amcasertib (BBI503)] | 0 | 0.74 | 0.42 | 0.16 | 0.77 | 1.61 | 7.41 | 15 | 1.78 | 0.78 | 2.36 | 10.8 | 2.76 | 0.34 | 0 | 6.16 | 0.72 | 1.73 | 0.75 | 12.7
CN(C)S(=O)(=O)c1ccc2c(c1)/C(=C/c1cc3c([nH]1)CCCC3)C(=O)N2 | 0 | 1.15 | 0.65 | 0.26 | 0.61 | 0.97 | 0 | 0 | 6.35 | 0.43 | 1.35 | 7.38 | 1.28 | 1.28 | 0.71 | – | 1.01 | 1.01 | 0.86 | -3.8
Cn1cc(C2=C(c3ccc(Cl)cc3Cl)C(=O)NC2=O)c2ccccc21 | 1.02 | 0.82 | 0.78 | 0.98 | 0.26 | 0.6 | 0.67 | 1.64 | 1.13 | 0.96 | 0.28 | 2.36 | 2.17 | 0.49 | 0.84 | – | 1.02 | 2.2 | 0.68 | 0.19
COc1cc2ncnc(Nc3ccc(Oc4ccccc4)cc3C)c2cc1OC | 1.39 | 0.53 | 0.35 | -0.19 | 0.39 | 0.77 | 0.51 | 4.14 | 1.19 | -0.13 | 0.31 | 8.78 | 0.23 | 0.05 | -0.01 | 2.86 | 0.95 | 1.5 | 0.54 | -9.65
